From PubChem
Compounds with a hit are over-represented: about 10% of the library has one in this group of screens.
VP16 counter: VP16 counterscreen qHTS for inhibitors of ROR gamma transcriptional activity | Drosophila S2 Gal4-VP16 UAS-luciferase, luminescence, 20 h | Potency, µM (doses to about 53.6 µM), for the others: at the highest dose activity, negative = inhibition, hits mostly inhibitors | 310,000 compounds, 3.5% hits | AID 2546, 2010;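 note: Gal4-VP16 expression switched on by copper sulfate through the metallothionein promoter; % is set by controls: 0 for no effect and ±100 for the full control effect; nearly all actives have a fitted effect of over 50% in size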
MCF10A rereplic: A quantitative high throughput screen for small molecules that induce DNA re-replication in MCF 10a normal breast cells; MCF 10A DNA re-replication, Hoechst nuclear intensity, 48 h; Potency, µM (doses to about 46.1 µM), without a hit: at the highest dose activity, positive = re-replication, most hits filed as activators; 350,000 compounds, 2.9% hits; AID 624296, 2012; note: % of control where 0% means no effect; nearly all actives have a fitted effect of over 50% in size
RORg inh: qHTS for inhibitors of ROR gamma transcriptional activity. Potency, µM (top dose mostly 53.6 µM), for inactives: at the highest dose activity change, negative = inhibition, usual class: inhibitors. 310,000 compounds, 5.4% hits. Drosophila S2 Gal4-RORgamma UAS-luciferase reporter, 20 h. Nuclear receptor ROR-gamma (Mus musculus), P51450. AID 2551, 2010; note: % is set by controls: 0 for no effect and ±100 for the full control effect; nearly all actives have a fitted effect of over 60% in size
Target sequence (P51450 whole entry, looked up, the tested form may be a part): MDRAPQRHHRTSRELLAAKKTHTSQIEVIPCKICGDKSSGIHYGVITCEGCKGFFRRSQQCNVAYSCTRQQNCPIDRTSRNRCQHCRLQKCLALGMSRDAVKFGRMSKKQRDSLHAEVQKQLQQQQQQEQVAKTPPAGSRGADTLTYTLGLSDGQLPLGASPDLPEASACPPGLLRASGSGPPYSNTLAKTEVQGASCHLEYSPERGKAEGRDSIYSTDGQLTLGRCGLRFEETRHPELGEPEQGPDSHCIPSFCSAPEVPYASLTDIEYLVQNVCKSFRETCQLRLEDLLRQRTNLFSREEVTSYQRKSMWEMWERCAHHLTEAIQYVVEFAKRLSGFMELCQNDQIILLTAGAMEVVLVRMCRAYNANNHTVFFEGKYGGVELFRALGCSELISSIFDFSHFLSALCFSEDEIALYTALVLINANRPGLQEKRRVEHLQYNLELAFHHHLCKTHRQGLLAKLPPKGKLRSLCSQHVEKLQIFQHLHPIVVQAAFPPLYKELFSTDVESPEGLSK
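Stable Schneider cell line, Gal4 DNA-binding domain fused to ROR gamma, UAS-luciferase. Cmpd 1 hr RT → CuSO4 700 uM final → 20 hr RT → luciferase reagent 10 min → luminescence.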
KB-3-1 cytotox: qHTS assay for MDR1-selective chemotherapeutics: Primary screen using the parental adenocarcinoma cell KB-3-1; Potency, µM (top dose mostly 46.1 µM), most hits filed as cytotoxic; 400,000 compounds, 1.4% hits; KB-3-1 viability, CellTiter-Glo ATP luminescence, 72 h; note: % is set by controls: 0 for no effect and ±100 for the full control effect; nearly all actives have a fitted effect of over 60% in size
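72 h, 37 °C compound treatment of KB-3-1 parental cells; CellTiter-Glo added, 10 min, luminescence read. Data corrected against DMSO-only plates and normalized before curve fitting.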
KB-V1 cytotox: qHTS assay for MDR1-selective chemotherapeutics: Primary screen using the drug-selected MDR subline cells KB-V1; KB-V1 MDR cells viability, CellTiter-Glo, 72 h; Potency, µM (highest dose often 46.1 µM), actives largely listed as cytotoxic; 400,000 compounds, 3.4% hits; note: % is set by controls: 0 for no effect and ±100 for the full control effect; nearly all actives have a fitted effect of over 60% in size
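Luminescent ATP read-out (CellTiter-Glo, 10 min) measures survival of drug-selected KB-V1 MDR cells after 72 h, 37 degrees C compound exposure. Medium: phenol-red-free DMEM, 10% FBS. Values from fitted concentration-response curves.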
SW480 rerep: A quantitative high throughput screen for small molecules that induce DNA re-replication in SW480 colon adenocarcinoma cells; SW480 DNA re-replication, Hoechst DNA content imaging, 48 h; Potency, µM (doses to about 46.1 µM), without a hit: at the highest dose re-replication activation, actives largely listed as activators; 340,000 compounds, 1.8% hits; note: % of control where 0% means no effect; nearly all actives have a fitted effect of over 55% in size
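Image-based DNA-content assay: after two days of treatment, nuclei were labelled with the DNA dye Hoechst and imaged, and hits were compounds raising the count of nuclei showing high fluorescence intensity.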
* marks the source's active call; other numbers are inactive results; i = inactive; ? = inconclusive; nt = no result shown; [ ] = remark or other dose. Calls come from the whole dose curve; as a rule, active = well fitted curve in the direction sought with a large enough effect; inconclusive = small, poorly fitted or top-dose-only effect, or another doubt; inactive = no such curve, though single readings can be large; an effect the other way counts as inactive or inconclusive. Potency is the fitted concentration of half-maximal effect.

SMILES | VP16 counter | MCF10A rereplic | RORg inh | KB-3-1 cytotox | KB-V1 cytotox | SW480 rerep
CCOC(=O)C1=C(c2ccccc2)NC(=O)NC1c1cc(OC)c(O)c([N+](=O)[O-])c1 (configuration not stated) | 1% | -2% | 3% | i | i | 3%
Cc1ccc(NC(=O)CCc2ccc(C)o2)c(C)c1 | 6% | 2% | 0% | ? | ? | 10%
CC1(C(=O)Nc2ccc3c(c2)OCCO3)CCN1Cc1ccc2ccccc2c1 (configuration not stated) | nt | nt | nt | ? | 21µM* | nt
CCC(=NCc1ccco1)c1c(C(F)(F)F)[nH]n(-c2nc3ccccc3s2)c1=O | -17% | 5% | ? | i | 21µM* | -1%
Cc1ccc(F)cc1-c1ccc(C(=O)N=C(N)N)o1 | -2% | nt | -43% | nt | nt | nt
NCCC1CN(C(=O)OCc2ccccc2)c2ccccc21 (configuration not stated) | nt | -7% | nt | i | i | 10µM*
C/C(=N\NC(=O)CSCc1ccc([N+](=O)[O-])cc1)c1ccccc1 | -26% | -1% | ? | i | ? | 1%
Cc1[nH]n(-c2ccccc2)c(=O)c1/C=N/N1C(=O)c2cccc3cccc(c23)C1=O | ? | 14%[9.22 µM] | 7.1µM* | ? | 7.3µM* | ?
CN1c2c(nc(N)[nH]c2=O)NCC1CNc1ccc(C(=O)NC(CCC(=O)O)C(=O)O)cc1 (configuration not stated) | -2% | -2% | 14% | i | i | -10%
CC1=CC(=O)C(C(C)C)=C/C1=N/OS(=O)(=O)c1ccccc1 | 2µM* | 2.9µM* | 2.8µM* | ? | 21µM* | 0.73µM*
COc1ccc2ncc(S(=O)(=O)c3ccccc3)c(N3CCN(c4ccccc4)CC3)c2c1 | -1% | 14% | -4% | i | i | -10%
CCc1cc(C(=O)Nc2ccccc2N2CCOCC2)sc1C | nt | 8% | nt | i | 23µM* | -5%
COc1ccc(CNC(=O)CCc2nc3cccnc3n2Cc2ccc(OC)cc2)cc1 | nt | nt | nt | i | i | nt
COc1ccc(OC)c(C2C3=C(COC3=O)Nc3cc4c(cc32)OCO4)c1 (configuration not stated) | -6% | 0.26µM* | -30% | 0.058µM* | 1.2µM* | 0.15µM*
COc1ccc(Cn2cccc(NC(=O)Nc3cccc(C#N)c3)c2=O)cc1 | -21% | ? | 22% | i | 4.1µM* | ?
C/C(=N/NC(=O)c1ccccc1O)c1ccc(N2C(=O)C3CCCCC3C2=O)cc1 (configuration not stated) | ? | -2% | 13µM* | i | ? | -4%
CCOC(=O)c1c(C)oc2c1c(C=NCC1CCCO1)c(O)c1ccccc12 (configuration not stated) | 1% | ? | 2% | ? | ? | -4%
N#C/C(=N\Nc1ccc(Cl)c(Cl)c1)C(=O)C1CC1 | ? | ? | ? | 16µM* | ? | 1%
CC(/C=C/c1ccc(N(C)C)cc1)=N/N=C1/NC(=O)CC(C(=O)Nc2ccc(Cl)cc2)S1 (configuration not stated) | 8.9µM* | 6.5µM* | 2.5µM* | i | i | 21µM*
C/C(=N\NC(=S)Nc1ccccc1C)c1cc2ccccc2o1 | 7.1µM* | ? | 1.3µM* | ? | ? | -8%
O=C(CSc1nnc(-c2ccccc2)n1-c1ccc(Cl)cc1)N/N=C/c1ccco1 | 12% | 1% | ? | i | 16µM* | -7%
Cc1ccc(OCC(=O)Nc2oc(-c3ccccc3)c(-c3ccccc3)c2C#N)cc1 | nt | 16µM* | nt | i | i | -1%
CCCCN1CNC(=S)N(c2cc(C)ccc2C)C1 | 10µM* | 12% | 14µM* | i | i | ?
COC(=O)C1=C(C)N(Cc2ccccc2)C2=C3C(=O)CCCC3[C@@](O)(C(=O)OC)C(=O)N2C1c1ccccc1 (some centres not stated) | -11%[10 µM] | nt | 2%[10 µM] | nt | nt | nt
Cc1cccc(Nc2nc(N)nc(-c3oc4ccccc4c3C)n2)c1 | -20% | 16µM* | 23% | ? | 21µM* | 18µM*
SMILES | VP16 counter | MCF10A rereplic | RORg inh | KB-3-1 cytotox | KB-V1 cytotox | SW480 rerep
O=C(Nc1ccc(S(=O)(=O)N2CCCC2)cc1)c1ccc(CN2CCOCC2)cc1 | -6% | 4% | ? | ? | ? | -6%
C=C1C(=O)O[C@H]2C[C@]3(C)C([C@@H](OC(=O)/C(C)=C/C)[C@H]12)[C@](C)(O)CC[C@H]3O (some centres not stated) | ? | -18% | 11µM* | i | i | 18%
COc1ccc(C(=O)COC(=O)C(CC(C)C)N2C(=O)c3ccccc3C2=O)cc1 (configuration not stated) | 5% | -7% | ? | i | 8.2µM* | -8%
COc1ccc(-c2nnc(SCC(=O)c3ccc([N+](=O)[O-])cc3)o2)cc1OC | nt | nt | nt | i | i | nt
Cc1ccc(S(=O)(=O)NCC(=O)NCC(=O)N(C)Cc2ccc(Br)s2)cc1C | nt | nt | nt | i | ? | nt
COc1ccc(-c2csc(C(C)(O)c3ccc(F)c(F)c3)n2)cc1 (configuration not stated) | nt | nt | nt | i | i | nt
COc1cccc(NC(=O)CSc2nnc(Cc3cccs3)n2-c2ccc(C)cc2)c1 | -10% | 8% | -27% | i | 8.2µM* | 2%
O=c1[nH]nc(Cc2ccc(-c3ccc(Cl)cc3)o2)c2ccccc12 | ? | 8.2µM* | ? | i | i | ?
CCCC12CN3CCN(CC(C3)/C1=N\NC(=O)Nc1ccccc1)C2 | -3% | 5% | -5% | i | i | -2%
Cc1ccccc1C(=O)NNc1ncnc2c1cnn2-c1cccc(Cl)c1 | nt | nt | nt | i | i | nt
CCOc1ccc(-c2nnc(-c3ccccc3)n2-c2ccccc2)cc1 | 7% | ? | -29% | i | i | 3%
CCOCCn1cnc2sc(C(=O)Nc3nc(C)c(C(=O)OCC)s3)c(C)c2c1=O | -10% | nt | 4.5µM* | nt | nt | nt
C[C@@H]1Cc2c(O)c(O)cc(O)c2C(=O)O1 | -4% | -2% | 20% | i | i | -81%
CCOC(=O)c1cnc(SSc2ncc(C(=O)OCC)c(N)n2)nc1N | 11µM* | 5% | 10µM* | i | i | -3%
